SMILES strings stand for the structures. Records with an inconclusive call do not appear. The source made the active and inactive calls. Calls come from the whole dose curve; as a rule, active = well fitted activation curve with a large enough effect; inconclusive = small, poorly fitted or top-dose-only effect; inactive = no such curve, though single readings can be large or run the other way.
Potency is the fitted concentration of half-maximal effect.

Chain of Cellular tumor antigen p53 (Homo sapiens) (P04637 whole entry, looked up): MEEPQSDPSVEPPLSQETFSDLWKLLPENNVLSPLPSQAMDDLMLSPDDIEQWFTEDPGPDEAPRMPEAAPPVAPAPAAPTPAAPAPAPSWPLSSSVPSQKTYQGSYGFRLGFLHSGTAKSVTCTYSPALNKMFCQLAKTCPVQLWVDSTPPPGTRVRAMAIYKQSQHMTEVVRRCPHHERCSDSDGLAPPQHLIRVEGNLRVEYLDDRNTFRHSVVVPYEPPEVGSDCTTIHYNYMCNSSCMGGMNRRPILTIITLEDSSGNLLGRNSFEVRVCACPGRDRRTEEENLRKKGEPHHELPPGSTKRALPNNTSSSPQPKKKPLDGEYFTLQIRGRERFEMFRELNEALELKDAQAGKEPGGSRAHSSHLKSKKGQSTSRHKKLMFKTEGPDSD

This test has as its target Cellular tumor antigen p53 (Homo sapiens) (UniProt P04637). The experiment in a line: Primary qHTS for small molecule compounds that upregulate eGFP-tagged delta133p53alpha (in N-terminal) cells. (AID 2060322).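 For activation: series mostly up to about 56 µM; 0% = DMSO vehicle and 100% = reference activator.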 Note: nearly all actives have a fitted effect of over 75% in size. Conditions: NCI-H358 eGFP-delta133p53alpha fluorescence, 24 h; activation: hits give high values. The procedure, abridged: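 NCI-H358 cells pre-induced 24 h with 10 ng/ml doxycycline to express N-terminal eGFP-delta133p53alpha, then dosed 24 h at 37C without doxycycline; fixed, Hoechst-stained, GFP intensity by laser scanning cytometry, normalized to DMSO (0%) and 57.5 uM 5-azacytidine (100%).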
Turning to `CC1=CC(=O)CC(C)(C)[C@@]1(O)CC[C@@H](C)O[C@@H]1O[C@H](CO)[C@@H](O)[C@H](O)[C@H]1O`, the activation was 29.5% (inactive). `CC(=O)/C=C/C1(O)C(C)=CC(=O)CC1(C)C` (stereo not given): the activation was 14.3% (inactive). For the molecule `NC(=O)C1=CC2C3C=CC2C(OC3=O)O1` (stereo not given), the activation is 27.5% (inactive).

In the case of `Cc1cccc(N(C)C(=S)Oc2ccc3c(c2)CCC3)c1`, the activation is -3% (inactive). `COc1cc(O)cc2c1C(=O)OC(C)C2` (stereo not given): the activation was -13% (inactive). Regarding `CC(C)C1C(OC(=O)/C=C/c2ccccc2)CC2(C)OC2CCC2(C)OC2C1O` (stereo not given), the activation was -0.763% (inactive). On the same count and under the same terms, the value for `CC1=CCC(C(C)(C)O[C@@H]2O[C@H](CO[C@@H]3O[C@@H](C)[C@H](O)[C@@H](O)[C@H]3O)[C@@H](O)[C@H](O)[C@H]2O)CC1` (stereo not given in full) was -6.11% (inactive); that for `CC(CCC1(O)OC2CC3C4CC=C5CC(O[C@@H]6O[C@H](CO)[C@@H](O[C@@H]7O[C@@H](C)[C@H](O)[C@@H](O)[C@H]7O)[C@H](O)[C@H]6O[C@@H]6O[C@@H](C)[C@H](O)[C@@H](O)[C@H]6O)CCC5(C)C4CCC3(C)C2C1C)CO[C@@H]1O[C@H](CO)[C@@H](O)[C@H](O)[C@H]1O` (stereo not given in full) was 8.04% (inactive); that for `CC1=CC(=O)C[C@H]2[C@@H]1CC[C@@H](C)[C@]21CO[C@H](c2ccoc2)C1=O` was -3.82% (inactive). In the case of `C[C@@H]1O[C@@H](O[C@H]2[C@H](OC(=O)[C@]34CCC(C)(C)C[C@H]3C3=CCC5[C@@]6(C)C[C@@H](O)[C@@H](O)[C@@](C)(CO)C6[C@H](O)C[C@@]5(C)[C@]3(C)CC4)OC[C@H](O)[C@@H]2O)[C@H](O)[C@H](O)[C@H]1O[C@@H]1OC[C@@H](O)[C@H](O[C@H]2O[C@H](C)[C@@H](O)[C@H](O)[C@@H]2O)[C@H]1O` (stereo not given in full), the activation is -2.68% (inactive). Still for that read-out and setting: in the case of `COC1/C=C/C(C)(O)C(SCC(N)C(=O)O)CC(=O)OC(C)C(C)CC/C=C/1C` (stereo not given) it was 0.763% (inactive); in that of `CC(=O)N[C@H]1[C@H](O[C@H]2CC[C@]3(C)C4CC=C5[C@@H]6CC(C)(C)CC[C@]6(C(=O)O)[C@H](O)C[C@@]5(C)[C@]4(C)CC[C@H]3C2(C)C)O[C@H](CO)[C@@H](O)[C@@H]1O` (stereo not given in full), 9.82% (inactive); in that of `CC(=O)OC(CSC1CCC(=O)OC(C)CCC(=O)C1)C(=O)O` (stereo not given), -6.87% (inactive). The same measure, in the same setting: the value for `C[C@@H]1O[C@@H](O[C@@H]2[C@@H](O)[C@H](O[C@H]3[C@H](O[C@H]4CC[C@@]5(C)C(CC[C@]6(C)C5CC=C5[C@@H]7CC(C)(C)CC[C@]7(C(=O)O[C@@H]7O[C@H](CO)[C@@H](O)[C@H](O)[C@H]7O[C@@H]7O[C@@H](C)[C@H](O[C@@H]8O[C@@H](C)[C@H](O)[C@@H](O)[C@H]8O)[C@@H](O)[C@H]7O)CC[C@]56C)[C@@]4(C)CO)O[C@H](C(=O)O)[C@@H](O)[C@@H]3O)O[C@H](CO)[C@H]2O)[C@H](O)[C@H](O)[C@H]1O` (stereo not given in full) was -9.16% (inactive); that for `C=CC/C=C\C/C=C\CCCCCCCc1cccc(O)c1C(=O)O` was 8.04% (inactive).

Regarding `COc1ccccc1NC(=O)OCC1CCN(C(=O)OC(C)(C)C)CC1`, the activation was -5.67% (inactive). Still for that read-out and setting: the value for `C=C1CC/C=C(/CO)C(=O)C[C@@H]2[C@@H]1C[C@@]2(C)COC(C)=O` was 11.5% (inactive); that for `C[C@@H]1CC[C@]2(C)C3(C)CC[C@@]2(OC3=O)[C@@]12C[C@H](c1ccoc1)OC2=O` was 26.7% (inactive); that for `Clc1ccc(CN[C@H]2CCN(c3ncc(Br)cn3)C2)c(Cl)c1` was 3.57% (inactive). On the same count and under the same terms, the value for `CC1(C)CC[C@]2(C(=O)O)CC[C@]3(C)C(=CCC4[C@@]5(C)C[C@H](O)[C@H](O[C@@H]6O[C@H](CO)[C@@H](O)[C@H](O)[C@H]6O)[C@@](C)(CO)C5[C@H](O)C[C@]43C)[C@@H]2C1` (stereo not given in full) was -13% (inactive); that for `CC(=O)OC1C(O)CC2(C)C(CCC(C)C23Cc2c(O)cc(CO)c(C=O)c2O3)C1(C)C` (stereo not given) was 6.87% (inactive); that for `COc1ccc(CCO[C@@H]2O[C@H](CO[C@@H]3OC[C@H](O)[C@H](O)[C@H]3O)[C@@H](O)[C@H](O)[C@H]2O)cc1` was -20.6% (inactive).

Take `Cn1ncnc1[C@@H]1c2n[nH]c(=O)c3cc(F)cc(c23)N[C@H]1c1ccc(F)cc1`: the activation is -7.14% (inactive).

Consider `C[C@H](CN1CCCC1)C(=O)c1ccc(C(F)(F)F)cc1`, for which the activation was 21% (inactive). The same measure, in the same setting: in the case of `CC1=C(CC/C(C)=C/C(=O)O)[C@@]2(C)CCCC(C)(C)C2CC1=O` (stereo not given in full) it was 6.25% (inactive); in that of `CC(=O)O[C@@H]1[C@H](O)[C@@H](O[C@@H]2O[C@@H](C)[C@H](O[C@@H]3OC[C@@H](O)[C@H](O[C@@H]4OC[C@@H](O)[C@H](O)[C@H]4O)[C@H]3O)[C@@H](O[C@@H]3O[C@H](CO)[C@@H](O)[C@H](O)[C@H]3O)[C@H]2O)[C@H](OC(=O)[C@]23CCC(C)(C)C[C@H]2C2=CCC4[C@@]5(C)CC[C@H](O[C@@H]6O[C@H](C(=O)O)[C@@H](O)[C@H](O[C@@H]7OC[C@@H](O)[C@H](O)[C@H]7O)[C@H]6O[C@@H]6O[C@H](CO)[C@H](O)[C@H](O)[C@H]6O)[C@@](C)(C=O)C5CC[C@@]4(C)[C@]2(C)CC3)O[C@@H]1C` (stereo not given in full), -9.16% (inactive). Still for that read-out and setting: the value for `C=C1CCC2C(C)(C)C(O)CCC2(C)C1CCC(C)CCOC(=O)CCC(=O)O` (stereo not given) was -3.82% (inactive); that for `C/C(=C\CC[C@@H](C)[C@H]1CC(O)[C@@]2(C)C3CC[C@H]4C(C)(C)[C@@H](OC5OCC(O)C(O)C5OC5OC(CO)C(O)C(O)C5O)CC[C@@]45C[C@@]35CC(O)[C@]12C)C(=O)O` (stereo not given in full) was -16.8% (inactive); that for `C/C=C/[C@@H]1C=C[C@@H]2C[C@H](C)CC[C@H]2[C@]1(C)/C(O)=C1/C(=O)[C@@H](CO)N(C)C1=O` was 6.87% (inactive). As to `CCOc1cc(CNC2CCCC2)cc(Cl)c1OCc1ccc(Cl)cc1`, the Potency was 21.3 µM (active). Take `C[C@]12CCC[C@](C)(C(=O)O)C1CCC13C=C(CO)C(CCC12)C3` (stereo not given in full): the activation is -24.4% (inactive). With `Cc1ccc(OC[C@H](O)[C@H](C)NC(C)C)c2c1CCC2`, the activation was 10.3% (inactive). Same read-out and setting: in the case of `O=C1NCc2nc3ccccc3c(=O)n2C1Cc1c[nH]c2ccccc12` (stereo not given) it was -7.63% (inactive).

With `CC(C)=CCC[C@](C)(O)[C@H]1CC[C@]2(C)[C@@H]1[C@H](O)CC1[C@@]3(C)CC[C@H](O)C(C)(C)[C@@H]3[C@@H](O[C@@H]3O[C@H](CO)[C@@H](O)[C@H](O)[C@H]3O[C@@H]3O[C@H](CO)[C@@H](O)[C@H](O)[C@H]3O)C[C@]12C` (stereo not given in full), the activation was -11.6% (inactive). The same measure, in the same setting: the value for `C[C@@H]1CC[C@]2(C(=O)O[C@@H]3O[C@H](CO)[C@@H](O)[C@H](O)[C@H]3O)CC[C@]3(C)C(=CCC4[C@@]5(C)C[C@@H](O)[C@H](O)C(C)(C)C5CC[C@]43C)C2[C@]1(C)O` (stereo not given in full) was -17.6% (inactive). Turning to `CC1(C)CC[C@]2(C(=O)O)CC[C@]3(C)C(=CCC4[C@@]5(C)CC[C@H](O[C@@H]6O[C@H](C(=O)O)[C@@H](O[C@@H]7OC[C@@H](O)[C@H](O)[C@H]7O)[C@H](O)[C@H]6O)C(C)(C)C5CC[C@]43C)C2C1O` (stereo not given in full), the activation is -1.79% (inactive). For the molecule `COC1OC(OC)C(O)(CCC2(C)C(C)CCC3(C)C2CC(O)C(O)C32CO2)C1O` (stereo not given), the activation is 0.763% (inactive). Take `C[C@]12CC[C@@H]3c4ccc(O[C@@H]5O[C@H](C(=O)O)[C@@H](O)[C@H](O)[C@H]5O)cc4CC[C@H]3[C@@H]1CCC2=O`: the activation was -7% (inactive). On the same count and under the same terms, the value for `C[C@@H]1C[C@H]2[C@@H]3CCC4=CC(=O)C=C[C@]4(C)[C@@]3(F)[C@@H](O)C[C@]2(C)[C@@]1(O)C(=O)COP(=O)(O)O` was -5.67% (inactive). The same measure, in the same setting: the value for `COc1cc(/C=C/C(=O)OC2[C@H](O)CC(O)(C(=O)O)C[C@H]2O)ccc1O` (stereo not given in full) was 7.63% (inactive).

Values taken from PubChem BioAssay (NCATS).
